# In paper PMC13494018:
# A number with no mark means an inactive call. The rule behind the calls is not given here.
# B1: d1r7_design_ppi_538_dldesign_0_cycle0_af2pred (protein)
# chain: MEEVKKKAEEAKKEIEKLYEEALKYAKEGDIEKAAEYISKMREKGLEAAEEVPELAEEILAYTGRKALEALLELGKASL
# B2: d1r7_design_ppi_733_dldesign_0_cycle1_af2pred (protein)
# chain: VEEALKALEEAAKAAKEAGDEESAKILKEALEKVKAGTPAEGALTIAEKSAEAVKRALEKGNEELAEKILKLGQKAIAALSKAAIA
# B3: d1r7_design_ppi_855_dldesign_0_cycle0_af2pred (protein)
# chain: SAAAAQARAVARMAAAAAESGVDAAEVLAVVTGAAQQLAADPAALQAMLDTLTALAAASTPEAAAVLAAAAAAVAAVLA
# B4: d1r7_design_ppi_855_dldesign_0_cycle1_af2pred (protein)
# chain: SAAAAQARAVANTAAAAAKQGVPAEEVVALVEGAAKTLAGDPAALQAMIDTLAELAKASTPEAAATLNKAAEAVKKVLA
# B5: d1r7_design_ppi_677_dldesign_0_cycle0_af2pred (protein)
# chain: VEEKIRGIEEAGRLGAEASPELAAEIEAFTKRAVEAARASGDEAVAGAALQAASLALIGAAWYAVDPEKGAAVLARARARLEALIA
# B6: d1r7_design_ppi_522_dldesign_0_cycle1_af2pred (protein)
# chain: DPNEKARQLMNDAFQQATKLRAAGAANPATAAQDTAQGVQAVNEAKKKAAELASPEYAGKIEEMAKQLTSIISV
# B7: d1r7_design_ppi_815_dldesign_0_cycle0_af2pred (protein)
# chain: MEDLEELLRLIAEAQRALKTDAEEGIKLAEEAAKKAEELGLEKAAKLLKEAAKAAKTDAEEGIRLLNQAATQAAREYSEK
# B8: d1r7_design_ppi_682_dldesign_0_cycle1_af2pred (protein)
# chain: ATAEQIQQVKNYAKAAIQAVKNAAASDKAEALAVAKIFADALLKQGKLTTPEAAKEAEKAAKEILATAKALAA
# B9: d1r7_design_ppi_562_dldesign_0_cycle1_af2pred (protein)
# chain: SEKAEKLKKETLEKAEKAVKEAEASPDPKEGIKILSEAAREAARAAAESPEAGSAALALTVSAMEEFAAKARA
# B10: d1r7_design_ppi_628_dldesign_0_cycle1_af2pred (protein)
# chain: AEALLKEAEEVKARAAELAATGPEGIVEAAKLVAEMRRKGVENPEVRERVDALYREASAEIARQQRAWIAQQAAAR
# B11: d1r7_design_ppi_493_dldesign_0_cycle0_af2pred (protein)
# chain: SMLKEKEEAEKKRERVEKLIKEAEEAAKEAEKIDPVSGRGLRGMVEAARRLMEEGNLEAAEKLAQVALDAAAGLAAAA
# B12: d1r7_design_ppi_529_dldesign_0_cycle1_af2pred (protein)
# chain: DELEKAIKEAEKYIEELKKTIKEGVKNPEEALKLAEEAEKEGEKAAALGIVGAGVGQLAKAAAQALRNKIAA
# B13: d1r7_design_ppi_609_dldesign_0_cycle0_af2pred (protein)
# chain: SELAEQALAAAESLIAEALRAAAEDPARAARLFASAKAVAEALKKIDPKLGEELLKKVEAAEAEAKAAIA
# B14: d1r7_design_ppi_719_dldesign_0_cycle0_af2pred (protein)
# chain: SGAKAAIAAAKHNIKQAKKLLEEGDVEGALGHIKLAELATKAAEAEAKAAGDKEALKKAEELKKEVEELKKEAEKKKK
# B15: d1r7_design_ppi_806_dldesign_0_cycle1_af2pred (protein)
# chain: AKEEALRTLKSAAELAKVAADIAANVDPELAKKAKELAEKAKKLAEEAKKASEEEAKKLLEEGKKLLEEVRALTAEVARLAVAA
# B16: d1r7_design_ppi_733_dldesign_0_cycle0_af2pred (protein)
# chain: MEEALKALEEAEEAAREAGDEESAEILEKAREEVKAGTPSEGALTVARAAAEAVARARAAGNEDLADRVRALANRAIAALSRAAIA
# B17: d1r7_design_ppi_719_dldesign_0_cycle1_af2pred (protein)
# chain: SGAQAAVAAAQANLRQAKQLLEEGDYEGALGHIKLAKLAADAAKKQATAAGDQAAIDQATALQKEAEELEKEAKKALE
# B18: d1r7_design_ppi_640_dldesign_0_cycle1_af2pred (protein)
# chain: AQQAVQQTQKVVDETKEVYERAKKEGSPEVAEKLKELLAQAQNNLQMAQAGGAEAAQLMYQNAKKIYEEAKKYAEEEIKKEKE
# B19: d1r7_design_ppi_702_dldesign_0_cycle0_af2pred (protein)
# chain: SAEKETNLANAKGYLALAKAYTKGATYYATKEGDLEKAKELYEKAKEASKLAIEAAAKAGPEAAAKAKAEADEIDKENEKALKEAE
# Target: CD276, Q5ZPR3
# Sequence (Q5ZPR3 whole entry): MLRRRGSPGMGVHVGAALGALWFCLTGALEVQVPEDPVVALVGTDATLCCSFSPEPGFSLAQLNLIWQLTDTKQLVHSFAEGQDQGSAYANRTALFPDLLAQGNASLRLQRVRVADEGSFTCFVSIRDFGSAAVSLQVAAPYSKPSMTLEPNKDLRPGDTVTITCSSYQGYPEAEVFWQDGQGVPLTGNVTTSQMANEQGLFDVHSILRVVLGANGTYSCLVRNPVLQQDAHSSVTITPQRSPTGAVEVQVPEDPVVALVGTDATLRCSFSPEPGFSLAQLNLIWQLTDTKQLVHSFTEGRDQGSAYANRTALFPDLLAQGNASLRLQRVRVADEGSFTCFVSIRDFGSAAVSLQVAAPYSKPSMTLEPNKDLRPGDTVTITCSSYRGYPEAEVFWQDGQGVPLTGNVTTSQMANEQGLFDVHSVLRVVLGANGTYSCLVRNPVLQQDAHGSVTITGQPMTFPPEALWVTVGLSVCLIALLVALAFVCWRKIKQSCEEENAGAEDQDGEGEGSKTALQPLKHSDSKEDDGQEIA
row,Binder,binding in a display sort
1,B1,not found
2,B2,not found
3,B3,not found
4,B4,not found
5,B5,not found
6,B6,not found
7,B7,not found
8,B8,not found
9,B9,not found
10,B10,not found
11,B11,not found
12,B12,not found
13,B13,not found
14,B14,not found
15,B15,not found
16,B16,not found
17,B17,not found
18,B18,not found
19,B19,not found
